TDP1 cell CPT = growth inhibition of DT40 Tdp1-/-;hTDP1 cells with camptothecin (screen for TDP1 inhibitors). AID 686979. Potency, µM (series often up to 46.2 µM), without a hit: top-dose activity change, negative = growth inhibition, most hits filed as inhibitors. actives 12% (n = 420,000). chicken DT40 Tdp1-/-;hTDP1 cells + 20 nM CPT, ATP luminescence, 48 h; note: potency is the fitted concentration of half-maximal effect; % is set by controls: 0 for no effect and ±100 for the full control effect; nearly all actives have a fitted effect of over 55% in size
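Chicken DT40 Tdp1-/- cells complemented with human TDP1, 400 cells/well, exposed to compounds plus 20 nM camptothecin for at least 48 h at 37 C; viability read as ATP content by CellTiter-Glo luminescence.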
HepG2 viability = HepG2 cytotoxicity, counter-screen for TGF-b inhibitors; HepG2 CAGA-GFP viability, ATP luminescence, 18 h; Potency, µM (series often up to 46.1 µM), without a hit: at the highest dose activity change, negative = cytotoxicity, usual class: cytotoxic; actives 0.76% (n = 410,000); note: potency is the fitted concentration of half-maximal effect
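HepG2 CAGA-GFP cells (1000/well, DMEM with 1% FBS) received compound, then TGF-beta at 500 pg/mL final, and were incubated 18 hours at 37 degrees C. Viability was read by CellTiter-Glo luminescence. Media-only wells were set as complete cell-killing and DMSO as no toxicity.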
TGFb inhibitor = inhibitors of TGF-b signaling; HepG2 CAGA-GFP TGF-b/SMAD3 reporter, GFP fluorescence, 18 h; TGF-beta stimulated, 500 pg/mL final; Potency, µM (series often up to 46.1 µM), for the others: at the highest dose activity, negative = inhibition, most hits filed as inhibitors; actives 1.2% (n = 410,000); note: potency is the fitted concentration of half-maximal effect; % is set by controls: 0 for no effect and ±100 for the full control effect; nearly all actives have a fitted effect of over 65% in size
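TGF-beta reporter screen: HEPG2 CAGA-GFP, 1% FBS, 500 pg/mL TGF-beta final, 18 h; per-cell GFP summed per well; curves fitted and categorized by class.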
TDP1 cell noCPT = qHTS for Inhibitors of human tyrosyl-DNA phosphodiesterase 1 (TDP1): qHTS in cells in absence of CPT; DT40 Tdp1-/- hTDP1 cells, no CPT, ATP luminescence, 48 h; Potency, µM (highest dose often 46.2 µM), for inactives: at the top dose activity change, negative = growth inhibition, most hits filed as inhibitors; actives 15% (n = 420,000); AID 686978, 2013; note: potency is the fitted concentration of half-maximal effect; % is set by controls: 0 for no effect and ±100 for the full control effect; nearly all actives have a fitted effect of over 55% in size
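A cellular qHTS used chicken DT40 cells lacking endogenous Tdp1 but carrying stably transfected human TDP1. Compounds were applied without camptothecin, and cell growth kinetics were judged by ATP-dependent luminescence after ≥48 hr.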
ASM inhibitor = inhibitors of human secretory acid sphingomyelinase. P17405. placental ASM, HMU-PC fluorogenic substrate, 60 min. Potency, µM (titrated, usually from 57.5 µM), inactives show at the highest dose activity change, negative = inhibition, most hits filed as inhibitors. actives 0.006% (n = 340,000). AID 504937; note: potency is the fitted concentration of half-maximal effect
Target sequence (P17405 47-631 limits assumed): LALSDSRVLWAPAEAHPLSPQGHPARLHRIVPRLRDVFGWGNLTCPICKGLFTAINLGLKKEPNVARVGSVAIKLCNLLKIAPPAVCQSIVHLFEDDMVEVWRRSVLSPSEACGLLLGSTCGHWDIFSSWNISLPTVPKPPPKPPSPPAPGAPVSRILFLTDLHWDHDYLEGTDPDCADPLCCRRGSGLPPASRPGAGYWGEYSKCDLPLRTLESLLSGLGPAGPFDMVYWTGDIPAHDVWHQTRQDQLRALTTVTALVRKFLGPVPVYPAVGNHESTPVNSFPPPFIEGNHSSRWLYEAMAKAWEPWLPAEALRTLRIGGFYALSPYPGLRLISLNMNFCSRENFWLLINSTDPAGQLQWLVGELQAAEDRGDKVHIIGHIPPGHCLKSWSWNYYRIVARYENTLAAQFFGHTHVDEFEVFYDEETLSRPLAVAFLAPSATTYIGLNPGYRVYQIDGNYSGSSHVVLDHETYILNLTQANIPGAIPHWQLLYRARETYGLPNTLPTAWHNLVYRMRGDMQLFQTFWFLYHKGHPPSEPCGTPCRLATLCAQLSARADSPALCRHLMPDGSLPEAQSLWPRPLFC
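Fluorogenic HMU-PC substrate (9 uM final) is turned over by placental ASM in 60 min at 37 C after a 10 min compound preincubation. Reaction ended by alkaline stop (pH 10), with fluorescence read at 386/447 nm.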
IL1B secr inh = inhibitors of inflammasome signaling (IL-1 beta secretion) | activity change, % at 57.5 µM | actives 4.7% (n = 360,000) | THP-1 LPS/ATP IL-1B secretion, AlphaLISA, 16 h; active compounds read low; in the data active = activity change below about -50%; inconclusive = mostly about -30% to -49%; note: % is set by controls: 0 for no effect and ±100 for the full control effect
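THP-1 cells pretreated 1 hr with compounds (up to 57.5 uM final), then stimulated with LPS (250 ng/mL final) plus ATP (1.25 mM final); secreted IL-1B measured by AlphaLISA after 16 hr, decreased signal indicating inhibition.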
Numbers without * were called inactive. This is a sample that favours compounds with a hit; in the whole collection about 19% have one here. Unless noted, calls come from the whole dose curve; as a rule, active = well fitted curve in the direction sought with a large enough effect; inconclusive = small, poorly fitted or top-dose-only effect, or another doubt; inactive = no such curve, though single readings can be large; an effect the other way counts as inactive or inconclusive.

Screening COc1cc(NC(=O)CN2CCCN(S(=O)(=O)c3ccc(F)cc3)CC2)cc(OC)c1 returned TDP1 cell CPT inconclusive, HepG2 viability 6%, TGFb inhibitor inconclusive and TDP1 cell noCPT inconclusive.
`O=C(NNC(=O)C1C2C=CC(C2)C1C(=O)O)c1ccccc1O` (stereo unspecified) gave TDP1 cell CPT 2%, HepG2 viability -8%, TGFb inhibitor 0%, TDP1 cell noCPT 12%, ASM inhibitor 2% and IL1B secr inh 5.
For COC(=O)C1CCCN1S(=O)(=O)c1ccc([N+](=O)[O-])cc1 (stereo unspecified) the results were TDP1 cell CPT -25%, HepG2 viability -16%, TGFb inhibitor -25%, TDP1 cell noCPT 14%, ASM inhibitor 0% and IL1B secr inh 36.
CCOC(=O)c1ccc(NC(=O)c2c(N)n(Cc3ccccc3)c(=O)[nH]c2=O)cc1 was read as TDP1 cell CPT 16µM*, HepG2 viability 23%, TGFb inhibitor 7%, TDP1 cell noCPT -101%, ASM inhibitor -2% and IL1B secr inh 36.
O=C(NC(=S)Nc1cccc(NC(=S)NC(=O)c2ccccc2)c1)c1ccccc1 was read as TDP1 cell CPT 9.2µM*, HepG2 viability -13%, TGFb inhibitor -7%, TDP1 cell noCPT 10µM*, ASM inhibitor 0% and IL1B secr inh 32.
O=c1ccn(CCc2c[nH]c3ccccc23)c2c1CCCC2 was read as TDP1 cell CPT -24%, HepG2 viability -1%, TGFb inhibitor 0%, TDP1 cell noCPT -19%, ASM inhibitor 1% and IL1B secr inh -58*.
`Cc1ccc(C(=O)NCC(c2cccnc2)N2CCc3ccccc32)cc1C` (stereo unspecified) gave TDP1 cell CPT 7.3µM*, HepG2 viability -24%, TGFb inhibitor inconclusive and TDP1 cell noCPT 15µM*.
Screening O=C(CCl)Nc1ccc(N2CCCCCC2)cc1 returned TDP1 cell CPT 5.2µM*, HepG2 viability -47%, TGFb inhibitor inconclusive, TDP1 cell noCPT 8.2µM*, ASM inhibitor 2% and IL1B secr inh -98*.
O=C(Nc1cccc2ccccc12)c1cnn2c1NC(=C1CC1)C=C2C(F)F was read as TDP1 cell CPT inconclusive, HepG2 viability 4%, TGFb inhibitor 1% and TDP1 cell noCPT inconclusive.
`Cc1cc(C)cc(NC(=O)c2cnn(-c3ccc(C)c(C)c3)c2C2CCNCC2)c1` gave TDP1 cell CPT inconclusive, HepG2 viability -34%, TGFb inhibitor -14% and TDP1 cell noCPT inconclusive.
For CCCCNC(=O)c1nc(-c2cc3ccccc3[nH]2)oc1-c1ccccc1 the results were TDP1 cell CPT inconclusive, TDP1 cell noCPT 16µM* and IL1B secr inh 6.
Screening O=C(Nc1cccc(NC(=O)c2cncc(Br)c2)c1)c1cncc(Br)c1 returned TDP1 cell CPT 12µM*, HepG2 viability -2%, TGFb inhibitor inconclusive, TDP1 cell noCPT 4.6µM*, ASM inhibitor -1% and IL1B secr inh -6.
For Cc1ccc(C)c(S(=O)(=O)N2CCN(c3nc(CN4CCOCC4)nc4sc(C)c(C)c34)CC2)c1 the results were TDP1 cell CPT inconclusive, HepG2 viability -5%, TGFb inhibitor -27%, TDP1 cell noCPT 18µM*, ASM inhibitor -3% and IL1B secr inh -28.
Screening CC(C)(C)n1nnnc1C(C1CC1)N1CCN(C/C=C/c2ccccc2)CC1 (stereo unspecified) returned TDP1 cell CPT -24%, HepG2 viability 2%, TGFb inhibitor -11%, TDP1 cell noCPT inconclusive and IL1B secr inh -15.
Screening COC(=O)c1cc(NS(=O)(=O)c2cc(Br)cc3c2N(C(C)=O)CC3)cc(C(=O)OC)c1 returned TDP1 cell CPT -18%, HepG2 viability 2%, TGFb inhibitor -38% and TDP1 cell noCPT -20%.
Screening Cc1ccnn1CCC(=O)N1CCCC(Nc2ccc(F)c(F)c2)C1 (stereo unspecified) returned TDP1 cell CPT -7%, HepG2 viability 3%, TGFb inhibitor -6%, TDP1 cell noCPT inconclusive, ASM inhibitor 4% and IL1B secr inh 0.
`CCCCn1c(N)c(N(CCC(C)C)C(=O)c2c(CC)noc2C)c(=O)[nH]c1=O` gave TDP1 cell CPT -1%, HepG2 viability 10%, TGFb inhibitor 4%, TDP1 cell noCPT 4% and IL1B secr inh 12.
O=C(OCc1nnc(-c2ccc(Br)cc2)o1)c1cncc(Br)c1 was read as TDP1 cell CPT 2%, HepG2 viability -16%, TGFb inhibitor 7%, TDP1 cell noCPT -12%, ASM inhibitor -4% and IL1B secr inh 16.
Screening COc1ccccc1N1CCN(C(=O)c2ccc(C(C)(C)C)cc2)CC1 returned TDP1 cell CPT 4.6µM*, HepG2 viability -76%, TGFb inhibitor -22%, TDP1 cell noCPT 5.8µM*, ASM inhibitor -13% and IL1B secr inh -11.
For Cc1ccccc1C(=O)Nc1cccc(NC(=O)Cn2cnc3c(=O)n(C)c(=O)n(C)c32)c1 the results were TDP1 cell CPT 10µM*, HepG2 viability -5%, TGFb inhibitor -21%, TDP1 cell noCPT 8.2µM*, ASM inhibitor 1% and IL1B secr inh 47.
For COc1cccc(C2=Cc3ccc(F)cc3C(CC(C)=O)N2c2ccc(-c3cncnc3)cc2)c1 (stereo unspecified) the results were TDP1 cell CPT 13µM*, TDP1 cell noCPT 16µM* and IL1B secr inh 15.
Screening COC(=O)c1c(-c2ccc(Br)cc2)csc1NC(=O)Cc1ccc(OC)c(OC)c1 returned TDP1 cell CPT inconclusive, HepG2 viability -12%, TGFb inhibitor inconclusive, TDP1 cell noCPT 10µM*, ASM inhibitor -3% and IL1B secr inh -6.
For Cc1nn(Cc2cccc(C(=O)Nc3ccn(Cc4ccccc4F)n3)c2)c(C)c1[N+](=O)[O-] the results were TDP1 cell CPT 23µM*, HepG2 viability -8%, TGFb inhibitor -7%, TDP1 cell noCPT inconclusive, ASM inhibitor -3% and IL1B secr inh 0.
Screening O=c1cc(CN2CCN(c3ccc(F)cc3)CC2)c2cc3c(cc2o1)CCCC3 returned TDP1 cell CPT 18µM*, HepG2 viability -16%, TGFb inhibitor -14%, TDP1 cell noCPT inconclusive, ASM inhibitor -5% and IL1B secr inh 35.

Source: PubChem BioAssay (National Center for Advancing Translational Sciences (NCATS))
